Results on 15 molecules are retold here after PubChem BioAssay (EPA / NIEHS).

The target of assay [1] is PGR (gene 5241) (UniProt P06401). Nature of the assay: TOX21_PR_BLA_Followup_Antagonist_ratio: Tox21 HEK293 Progesterone Receptor (PR) Antagonism Beta-lactamase Follow-Up Assay, Ratio (AID 2283934). In short, it runs like this: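 Antagonist mode used 1 nM R5020 (final) as agonist on a beta-lactamase reporter line in HEK293T cells. Activity was taken from the substrate cleavage ratio after 16 hr exposure.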
Sequence of PGR (gene 5241) (P06401 whole entry, looked up): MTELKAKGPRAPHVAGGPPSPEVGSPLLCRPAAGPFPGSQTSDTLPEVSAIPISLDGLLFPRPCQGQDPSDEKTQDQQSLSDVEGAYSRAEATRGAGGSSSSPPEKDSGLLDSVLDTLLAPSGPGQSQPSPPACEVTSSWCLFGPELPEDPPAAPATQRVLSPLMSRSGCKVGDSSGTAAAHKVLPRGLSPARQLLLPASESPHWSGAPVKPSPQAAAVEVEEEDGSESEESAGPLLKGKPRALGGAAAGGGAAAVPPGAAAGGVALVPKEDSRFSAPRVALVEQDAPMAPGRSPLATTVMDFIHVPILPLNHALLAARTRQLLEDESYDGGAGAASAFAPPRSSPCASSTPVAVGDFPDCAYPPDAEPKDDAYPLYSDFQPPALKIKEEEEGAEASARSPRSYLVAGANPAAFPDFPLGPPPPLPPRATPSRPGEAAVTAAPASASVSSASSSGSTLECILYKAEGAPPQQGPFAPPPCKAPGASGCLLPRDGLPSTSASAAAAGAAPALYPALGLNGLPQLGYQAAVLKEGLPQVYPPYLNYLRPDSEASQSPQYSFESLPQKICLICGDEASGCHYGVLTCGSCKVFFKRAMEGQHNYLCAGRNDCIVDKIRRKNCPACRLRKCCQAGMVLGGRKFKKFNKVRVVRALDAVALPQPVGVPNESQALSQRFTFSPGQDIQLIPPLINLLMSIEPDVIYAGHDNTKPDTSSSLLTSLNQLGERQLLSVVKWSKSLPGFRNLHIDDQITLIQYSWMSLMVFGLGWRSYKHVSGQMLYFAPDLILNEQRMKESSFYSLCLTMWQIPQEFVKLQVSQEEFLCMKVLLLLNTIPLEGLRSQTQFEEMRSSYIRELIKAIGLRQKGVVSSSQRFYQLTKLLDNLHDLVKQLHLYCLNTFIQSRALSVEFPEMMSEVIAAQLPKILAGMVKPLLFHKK

A short description of assay [2]: TOX21_PR_BLA_Followup_Agonist_viability: Viability Assessment in the Tox21 HEK293 Progesterone Receptor (PR) Agonism Beta-lactamase Follow-Up Assay (AID 2283935).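 Also: cells exposed to compound for 16 hr at 37 °C; signal loss means lower viability so actives are cytotoxic.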 In short, it runs like this:
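Multiplexed viability counter-screen: ATP-coupled luciferase signal measured after 30 min at room temperature, following 16 hr compound treatment of PR-UAS-bla HEK293T cells grown in charcoal-stripped serum.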

The target of assay [3] is PGR (gene 5241) (UniProt P06401). Nature of the assay: TOX21_PR_LUC_Followup_Antagonist: Tox21 HEK293 Progesterone Receptor (PR) Antagonism Luciferase Follow-Up Assay (AID 2283938).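 Also: curve fitted upward as signal gain over DMSO baseline despite antagonist label.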 In short, it runs like this: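 Cells are grown 5 days in charcoal-stripped-FBS assay medium, plated, left 5 h, then dosed with compound and incubated 16 h. ONE-Glo reagent is added and luminescence read after 30 min.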

Assay [4] is described as follows: CEETOX_H295R_CORTIC_noMTC: CeeTox H295R High-throughput Steroidogenesis Assay for Corticosterone (CORTIC), maximum tolerated concentration (MTC) filtered results only (AID 2283917; active = hit-call score of the fitted dose curve at least 0.9, where 1 is the maximum; inactive = score below 0.9). As to conditions: actives raise or lower the signal. As for the experimental part:
(§1) CEETOX_H295R is a cell-based, multiplexed-readout assay that uses H295R, a human adrenal gland cell line, with measurements taken at 48 hours after chemical dosing in a 96-well plate.CEETOX_H295R_CORTIC_noMTC is one of 12 assay component(s) measured or calculated from the CEETOX_H295R assay (11 hormones and 1 viability assay). It is designed to make measurements of hormone induction, a form of inducible reporter, as detected with absorbance signals by HPLC-MS-MS technology. The concentrations for these components have not been pre-filtered for the maximum tolerated concentration (MTC) based on the MTT assay (_noMTC).Data from the assay component CEETOX_H295R_CORTIC_noMTC was analyzed into 1 assay endpoint. This assay endpoint, CEETOX_H295R_CORTIC_noMTC, was analyzed with bidirectional fitting relative to DMSO as the negative control and baseline of activity. […]
Cell culture and media preparation procedures were conducted in accordance with OECD Test No. 456 guidelines, with minor modifications. […] For steroid quantification, media samples were shipped to OpAns, LLC (Durham, NC) on dry ice, and samples were thawed to room temperature prior to liquid-liquid extraction. […] Steroid hormones were separated by HPLC, eluted using a reverse phase C18 gradient with electrospray positive ionization, followed by quantification by tandem mass spectrometry (MS/MS). Data were acquired on a MassHunter Workstation Acquisition version B03.01 (Agilent Technologies, Inc.) and processed using MassHunter Quantitative Analysis for QQQ. Accuracy was determined for each hormone analyte from 3 standards to determine upper and lower limits of quantification (ULOQ and LLOQ, respectively) using a 7-point standard curve. Precision and accuracy of the extraction and quantification methods were calculated as the percent relative standard deviation (%RSD) of the spiked standards and percent spiked standard recovered, respectively. […] Test medium was removed following chemical exposure, and cell viability was evaluated in the same wells by MTT. […]

Assay [5] can be described thus: CEETOX_H295R_DOC_noMTC: CeeTox H295R High-throughput Steroidogenesis Assay for DOC, maximum tolerated concentration (MTC) filtered results only (AID 2283918; active = hit-call score of the fitted dose curve at least 0.9, where 1 is the maximum; inactive = score below 0.9). Conditions: actives raise or lower the signal. In outline:
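11-Deoxycorticosterone secreted by human adrenal H295R cells quantified by HPLC-MS/MS after 48 h chemical exposure (0.1% DMSO), following 48 h 10 uM forskolin prestimulation. Concentrations not filtered by MTT-derived MTC; bidirectional fitting.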

Assay [6] in a line: CEETOX_H295R_PROG_noMTC: CeeTox H295R High-throughput Steroidogenesis Assay for Progesterone (PROG), maximum tolerated concentration (MTC) filtered results only (AID 2283920; active = hit-call score of the fitted dose curve at least 0.9, where 1 is the maximum; inactive = score below 0.9). As to conditions: actives raise or lower the signal. In short, it runs like this:
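H295R cells; forskolin 10 uM x 48 h prestim; test cpd 48 h, 0.1% DMSO final; media progesterone via LC-MS/MS; bidirectional fit vs DMSO; no MTT-based MTC filter applied.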

A short description of assay [7]: TOX21_PR_BLA_Followup_Antagonist_viability: Viability Assessment in the Tox21 HEK293 Progesterone Receptor (PR) Antagonism Beta-lactamase Follow-Up Assay (AID 2283936).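 Also: hits lower the luminescence signal meaning cytotoxicity.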 In short, it runs like this: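 PR-UAS-bla HEK293T cells (3,000/well, 2% charcoal-stripped FBS) given compound plus R5020 agonist, 16 h at 37C. CellTiter-Glo added after bla read, 30 min at room temperature; luminescence loss indicates cytotoxicity.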

Assay [8] concerns the target PGR (gene 5241) (UniProt P06401). Nature of the assay: TOX21_PR_BLA_Followup_Agonist_ratio: Tox21 HEK293 Progesterone Receptor (PR) Agonism Beta-lactamase Follow-Up Assay, Ratio (AID 2283933). As for the experimental part:
TOX21_PR_BLA_Followup is a secondary assay for specificity for the TOX21_PR_BLA_Agonist assay. To differentiate true PR agonists from cytotoxic substances, this follow up assay is multiplexed with a cell viability assay. The compounds were also tested for auto fluorescence that may interfere with the biological target readout resulting in potential false positives and/or negatives. To identify the compounds that stimulate PR signaling, a PR-UAS-bla GripTite cell line i.e. PR-UAS-bla HEK293T (Invitrogen, Carlsbad, CA, USA) containing a beta-lactamase reporter gene under the control of an UAS response element was used to screen Tox21 10K compound library. The cytotoxicity of the Tox21 compound library against the PR-bla cell line was tested in parallel by measuring the cell viability using CellTiter-Glo assay in the same wells. TOX21_PR_BLA_Followup_Agonist_ratio is an assay readout measuring reporter gene via receptor activity and designed using inducible reporter (beta lactamase induction) detected with GAL4 b-lactamase reporter gene. The signal is derived from the ratio of cleaved (ch2) to uncleaved (ch1) reporter gene substrate used as the measure of target activity.Data from the assay component TOX21_PR_BLA_Followup_Agonist_ratio was analyzed into 1 assay endpoint. This assay endpoint, TOX21_PR_BLA_Followup_Agonist_ratio, was analyzed in the positive analysis fitting direction relative to DMSO as the negative control and baseline of activity. […] Furthermore, this assay endpoint can be referred to as a primary readout, because this assay has produced multiple assay endpoints where this one serves a reporter gene function. […]
Assay Protocol: PR-UAS-bla HEK 293T cells were dispensed at 3,000 cells/5 uL of assay medium containing 2% charcoal stripped FBS per well into black wall/clear-bottom 1536-well plates using a Multidrop Combi (ThermoFisher Scientific, Waltham, MA) dispenser. […] After the plates were incubated at room temperature for 2 hours, fluorescence intensity was measured by an Envision plate reader (PerkinElmer, Shelton, CT).

The target is the same in assay [9]. Nature of the assay: TOX21_PR_LUC_Followup_Agonist: Tox21 HEK293 Progesterone Receptor (PR) Agonism Luciferase Follow-Up Assay (AID 2283937; active = hit-call score of the fitted dose curve at least 0.9, where 1 is the maximum; inactive = score below 0.9). In outline: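 Agonist mode: reporter cells carrying PR-A and luciferase are treated 16 h with test compounds at 37C. Luciferase induction is measured by luminescence and fitted upward against DMSO.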
Assay [10] is described as follows: CEETOX_H295R_TESTO_noMTC: CeeTox H295R High-throughput Steroidogenesis Assay for Testosterone (TESTO), maximum tolerated concentration (MTC) filtered results only (AID 2283924; active = hit-call score of the fitted dose curve at least 0.9, where 1 is the maximum; inactive = score below 0.9). Conditions: actives raise or lower the signal. As for the experimental part: as §1, with “plate.CEETOX_H295R_TESTO_noMTC” for “plate.CEETOX_H295R_CORTIC_noMTC”, “CEETOX_H295R_TESTO_noMTC” for “CEETOX_H295R_CORTIC_noMTC”, “CEETOX_H295R_TESTO_noMTC,” for “CEETOX_H295R_CORTIC_noMTC,”
Cell culture and media preparation procedures were conducted in accordance with OECD Test No. 456 guidelines, with minor modifications. […] For steroid quantification, media samples were shipped to OpAns, LLC (Durham, NC) on dry ice, and samples were thawed to room temperature prior to liquid-liquid extraction. […] Steroid hormones were separated by HPLC, eluted using a reverse phase C18 gradient with electrospray positive ionization, followed by quantification by tandem mass spectrometry (MS/MS). […]

The structures appear in SMILES notation. Inconclusive results are not listed. Active and inactive are the calls of the source. The calls were made as follows, unless noted: active = hit-call score of the fitted dose curve at least 0.9, where 1 is the maximum; inconclusive = response in the unintended direction; inactive = score below 0.9.

Usually AC50 stands for the midpoint of the concentration-response curve, whichever way the signal moves.

On to `CC(C)(C1CCC(O)CC1)C1CCC(O)CC1` (stereo not given), for which the result (in the assay with PGR (gene 5241) [1]; in assay [2]; in the assay with PGR (gene 5241) [3]) was inactive.
As for `Cc1cc(Cl)ccc1N`, the outcome in [4] and in assay [5] was inactive. For the same molecule, the AC50 in [6] was 24.1 µM (active).
Consider `Nc1ccc(-c2ccccc2)cc1`, for which, in the assay with PGR (gene 5241) [1], the AC50 is 22.3 µM (active). Also, the result (in assay [2]; in [7]; with PGR (gene 5241) [3]) was inactive.
With `CCOP(=S)(OCC)Oc1ccc(Cl)cc1Cl`, the concentration at half-maximal activity (AC50) with PGR (gene 5241) [1] is 33.2 µM (active). Besides, the outcome (in [2]; in the assay with PGR (gene 5241) [3]) was inactive.
As for `O=S(=O)(Oc1ccc(Cl)cc1)c1ccc(Cl)cc1`, the outcome (with PGR (gene 5241) [1]; in [2]; in assay [7]; in the assay with PGR (gene 5241) [3]) was inactive.
In the case of `Cc1ccccc1OP(=O)(Oc1ccccc1C)Oc1ccccc1C`, the outcome (with PGR (gene 5241) [8]; in assay [2]; in assay [7]; with PGR (gene 5241) [9]; with PGR (gene 5241) [3]) was inactive. The AC50 with PGR (gene 5241) [1] is 39.9 µM (active).
On to `CCCSP(=S)(OCC)Oc1ccc(Cl)cc1Cl` (stereo not given), for which the AC50 with PGR (gene 5241) [1] was 22.6 µM (active); with PGR (gene 5241) [3], 24.3 µM (active). Further, the call in assay [2] and in assay [7] was inactive.
Turning to `CC(C)CC(C)(c1ccc(O)cc1)c1ccc(O)cc1`, the result (in the assay with PGR (gene 5241) [8]; in assay [2]; in [7]; with PGR (gene 5241) [9]) was inactive. Moreover, the AC50 is 12.7 µM (active) with PGR (gene 5241) [1] and 12.2 µM (active) with PGR (gene 5241) [3].
For the molecule `O=[N+]([O-])c1ccc(Nc2ccccc2)cc1`, the AC50 with PGR (gene 5241) [1] is 11.4 µM (active); with PGR (gene 5241) [3], 12.8 µM (active). For the same molecule, the call in assay [2] and in assay [7] was inactive.
For the molecule `c1cc[c]([Sb]([c]2ccccc2)[c]2ccccc2)cc1`, the half-maximal activity concentration (AC50) is 8.85 µM (active) in assay [4] and 10.8 µM (active) in assay [6]. The call in [5] and in [10] was inactive.
`O=S(=O)(c1ccc(Cl)cc1)c1cc(Cl)c(Cl)cc1Cl`: the AC50 is 27.3 µM (active) with PGR (gene 5241) [1] and 61 µM (active) with PGR (gene 5241) [3]. Further, the molecule was called inactive in assay [2] and in assay [7].
On to `CCCSP(=S)(OCC)Oc1ccc(SC)cc1` (stereo not given), for which the result (with PGR (gene 5241) [1]; in assay [2]; in assay [7]; with PGR (gene 5241) [3]) was inactive.
Consider `CC(O)(CS(=O)(=O)c1ccc(F)cc1)C(=O)Nc1ccc(C#N)c(C(F)(F)F)c1` (stereo not given), for which the half-maximal activity concentration (AC50) is 5.64 µM (active) in the assay with PGR (gene 5241) [1] and 6.97 µM (active) in the assay with PGR (gene 5241) [3].
As for `OC[P+](CO)(CO)CO`, the results for the half-maximal activity concentration (AC50) in [4], in assay [5] and in [6] were 3.54 µM (active), 12.3 µM (active) and 2.5 µM (active), respectively.
In the case of `OC(c1ccc(Cl)cc1)(c1ccc(Cl)cc1)c1cccnc1`, the result (in the assay with PGR (gene 5241) [8]; in [2]; in [7]; in the assay with PGR (gene 5241) [9]) was inactive. The AC50 with PGR (gene 5241) [1] is 29.3 µM (active); with PGR (gene 5241) [3] it was 62.2 µM (active).
